Source: PubChem BioAssay (EPA / NIEHS)
The source made the active and inactive calls. How the source made its calls: active means hit-call score of the fitted dose curve at least 0.9, where 1 is the maximum; inactive means score below 0.9.

Columns and labels:
[1] = ATG_CRE_CIS: Attagene CIS-FACTORIAL HepG2 Assay for human cAMP Responsive Element (CRE) binding protein 3 (AID 2282926); settings: HepG2 CRE cis-reporter, Attagene multiplexed mRNA; actives raise or lower the signal
How it was run: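 HepG2 cells transiently transfected with cis-element-driven multiple reporter transcription units; CRE reporter mRNA measured 24 h after dosing by RT-PCR, 6-FAM labelling, HpaI digestion and capillary electrophoresis. Bidirectional fit versus DMSO baseline.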

[2] = target: CCAAT/enhancer-binding protein beta (Homo sapiens) (UniProt P17676); assay: ATG_C_EBP_CIS: Attagene CIS-FACTORIAL HepG2 Assay for human CCAAT/Enhancer Binding Protein (C/EBP) beta (AID 2282927); settings: HepG2 Attagene cis-factorial transcription factor reporter; actives raise or lower the signal
How it was run: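 HepG2, transient MRTU transfection, 24 h treatment. RT-PCR plus CE fluorescence; DMSO negative control, bidirectional fit.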

[3] = ATG_CMV_CIS: Attagene CIS-FACTORIAL HepG2 Assay for human CMV (Internal Marker) (AID 2282928); settings: HepG2 CMV promoter reporter, transcription factor profiling; actives raise or lower the signal;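 further: endpoint acts as a background internal control marker rather than a target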
How it was run: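 Endogenous transcription factor activity read in HepG2 via transfected cis-promoter reporter units. After 24 h dosing, reporter mRNA measured by RT-PCR/capillary electrophoresis; gain or loss of signal fit relative to DMSO.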

[4] = ATG_DR4_LXR_CIS: Attagene CIS-FACTORIAL HepG2 Assay for human Liver X Receptor (LXR), DR4 submotif (AID 2282929); settings: HepG2 Attagene DR4 cis-reporter, mRNA transcription; actives raise or lower the signal
How it was run: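 HepG2, transient MRTU transfection, cis-element (DR4) promoter; 24 h compound exposure; total RNA → oligo(dT) RT → PCR → 6-FAM primer extension → HpaI cut → CE. Gain/loss vs DMSO, bidirectional fit.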

[5] = target: Aryl hydrocarbon receptor (Homo sapiens) (UniProt P35869); assay: ATG_Ahr_CIS: Attagene CIS-FACTORIAL HepG2 Assay for human Aryl Hydrocarbon Receptor (Ahr) (AID 2282930); settings: HepG2 AhR cis-factorial reporter transcription; actives raise or lower the signal
How it was run: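 Endogenous factor activity is tracked through cis-promoter reporter units transfected into HepG2 cells. Transcript levels at 24 h are read by fluorescent RT-PCR and capillary electrophoresis, with activity in either direction scored relative to DMSO.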

[6] = ATG_AP_1_CIS: Attagene CIS-FACTORIAL HepG2 Assay for human Activator Protein 1 (AP-1) (AID 2282931); settings: HepG2 Attagene cis-factorial AP-1 reporter mRNA; actives raise or lower the signal
How it was run: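 Transient MRTU transfection of HepG2 → 24 h chemical treatment → RNA isolation, RT-PCR, 6-FAM labelling, HpaI digest → capillary electrophoresis. Fit: bidirectional, DMSO negative control.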

[7] = ATG_AP_2_CIS: Attagene CIS-FACTORIAL HepG2 Assay for human Activator Protein 2 (AP-2) (AID 2282932); settings: HepG2 AP-2 cis-reporter, Attagene transcription factor profiling; actives raise or lower the signal
How it was run: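 Multiplexed mRNA reporter assay in HepG2: cis-regulated units report endogenous factor activity after 24 h treatment. Fluorescence from capillary electrophoresis of RT-PCR products gives the signal, with DMSO as baseline.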

[8] = ATG_BRE_CIS: Attagene CIS-FACTORIAL HepG2 Assay for human Bone Morphogenetic Protein (BMP) Response Element (BRE) (AID 2282933); settings: HepG2 BMP response element reporter, Attagene transcription factor profiling; actives raise or lower the signal
How it was run: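 Transient MRTU transfection of human HepG2 liver cells; 24 h compound treatment; total RNA isolated, reverse-transcribed, PCR-amplified, 6-FAM labelled, HpaI-cut, capillary electrophoresis. DMSO = negative control/baseline, bidirectional fit.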

[9] = target: Transcription factor E2F1 (Homo sapiens) (UniProt Q01094); assay: ATG_E2F_CIS: Attagene CIS-FACTORIAL HepG2 Assay for human E2F Transcription Factor 1 (AID 2282935); settings: HepG2 Attagene cis-reporter, E2F reporter RNA transcripts; actives raise or lower the signal
How it was run: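 Measures reporter transcript levels via RT-PCR with capillary electrophoresis detection in HepG2 cells harboring cis-regulated reporter units; 24 h post-dose; bidirectional curve fitting with DMSO as baseline.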

[10] = ATG_E_Box_CIS: Attagene CIS-FACTORIAL HepG2 Assay for human Enhancer Box (E-box) (AID 2282936); settings: HepG2 E-box cis-reporter transcription, actives raise or lower the signal
How it was run: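 First, HepG2 cells receive multiple cis-regulated reporter constructs by transient transfection. Next, chemicals are applied for 24 h. Finally, reporter mRNA is quantified via RT-PCR and capillary electrophoresis, with DMSO as baseline.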

[11] = ATG_M_61_CIS: Attagene CIS-FACTORIAL HepG2 Assay for M61 Transcription Factor (Internal Marker) (AID 2282937); settings: HepG2 Attagene CIS-FACTORIAL M61 internal marker reporter; actives raise or lower the signal
How it was run: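 Human liver HepG2, transient MRTU transfection (cis promoter elements), 24 h compound. Total RNA → oligo(dT) RT → PCR → FAM label → HpaI → CE. Internal background marker; bidirectional fitting, DMSO = baseline.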

[12] = ATG_EGR_CIS: Attagene CIS-FACTORIAL HepG2 Assay for human Early Growth Response 1 (EGR1) (AID 2282938); settings: HepG2 Attagene CIS-FACTORIAL EGR reporter mRNA; actives raise or lower the signal
How it was run: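 Transient transfection of human HepG2 with multiple cis-regulated reporter units, chemical exposure 24 h, total RNA isolated. Reverse transcription, PCR, fluorescent labelling and capillary electrophoresis quantify reporter transcripts; activity fitted bidirectionally against DMSO.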

[13] = ATG_M_19_CIS: Attagene CIS-FACTORIAL HepG2 Assay for M19 Transcription Factor (Internal Marker) (AID 2282939); settings: HepG2 Attagene CIS-FACTORIAL M19 internal marker reporter; actives raise or lower the signal
How it was run: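 Transfect HepG2 with MRTU reporter library → dose chemical, 24 h → isolate total RNA, reverse-transcribe with oligo(dT) → PCR, 6-FAM label, HpaI cut (2 h, 37 C) → capillary electrophoresis. Bidirectional fit vs DMSO.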

[14] = ATG_ERE_CIS: Attagene CIS-FACTORIAL HepG2 Assay for Estrogen Response Element (ERE) (AID 2282940); settings: HepG2 ERE cis-reporter, Attagene RNA transcript; actives raise or lower the signal
How it was run: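 Transient MRTU transfection of human HepG2; cis-element promoters; 24 h dosing; total RNA → RT (oligo dT) → PCR → 6-FAM primer extension → HpaI digest → CE fluorescence. Bidirectional fit, DMSO baseline.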

[15] = ATG_Ets_CIS: Attagene CIS-FACTORIAL HepG2 Assay for human Erythroblast Transformation Specific (ETS) (AID 2282941); settings: HepG2 ETS cis-reporter transcription, actives raise or lower the signal
How it was run: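 Steps: transfect HepG2 with multiple reporter units; treat compound 24 h; isolate RNA, DNase-treat, reverse-transcribe; PCR-amplify, label with 6-FAM, digest with HpaI; separate by capillary electrophoresis. Activity fitted both directions versus DMSO.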

[16] = target: Hepatocyte nuclear factor 3-beta (Homo sapiens) (UniProt Q9Y261); assay: ATG_FoxA2_CIS: Attagene CIS-FACTORIAL HepG2 Assay for human Forkhead box A2 (FOXA2) (AID 2282942); settings: HepG2 cis-reporter transcription factor activity, 24 h; actives raise or lower the signal
How it was run: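 Transient MRTU transfection of HepG2 liver cells; 24 h treatment; total RNA → oligo(dT) RT → PCR → FAM primer extension → HpaI cut → CE. Bidirectional fit vs DMSO.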

[17] = ATG_FoxO_CIS: Attagene CIS-FACTORIAL HepG2 Assay for human Forkhead box O (FoxO) (AID 2282943); settings: HepG2 Attagene cis-reporter, FoxO element, mRNA; actives raise or lower the signal
How it was run: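 Transfected HepG2 reporter cells exposed to test chemical for 24 h; reporter RNA measured by reverse transcription, PCR and fluorescent capillary electrophoresis; curves fitted for increases and decreases against DMSO.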

[18] = ATG_GATA_CIS: Attagene CIS-FACTORIAL HepG2 Assay for human GATA Binding Protein (AID 2282944); settings: HepG2 GATA cis-element reporter, Attagene multiplex mRNA; actives raise or lower the signal
How it was run: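 Transient MRTU transfection, HepG2, 24 h compound exposure. Total RNA → oligo(dT) RT → PCR → 6-FAM primer extension → HpaI cut → CE. Bidirectional fit vs DMSO.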

CCAAT/enhancer-binding protein beta (Homo sapiens), sequence (P17676 whole entry, looked up): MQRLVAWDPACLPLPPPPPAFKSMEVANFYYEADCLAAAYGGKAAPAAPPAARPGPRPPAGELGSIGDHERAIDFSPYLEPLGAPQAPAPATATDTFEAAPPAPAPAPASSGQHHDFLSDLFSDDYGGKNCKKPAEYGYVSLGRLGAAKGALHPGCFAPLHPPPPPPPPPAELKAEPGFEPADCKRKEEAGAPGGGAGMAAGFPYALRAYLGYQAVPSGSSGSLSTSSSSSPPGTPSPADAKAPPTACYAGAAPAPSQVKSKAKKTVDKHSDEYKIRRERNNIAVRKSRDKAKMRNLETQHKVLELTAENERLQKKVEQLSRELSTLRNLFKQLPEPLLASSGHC
Transcription factor E2F1 (Homo sapiens), sequence (Q01094 whole entry, looked up): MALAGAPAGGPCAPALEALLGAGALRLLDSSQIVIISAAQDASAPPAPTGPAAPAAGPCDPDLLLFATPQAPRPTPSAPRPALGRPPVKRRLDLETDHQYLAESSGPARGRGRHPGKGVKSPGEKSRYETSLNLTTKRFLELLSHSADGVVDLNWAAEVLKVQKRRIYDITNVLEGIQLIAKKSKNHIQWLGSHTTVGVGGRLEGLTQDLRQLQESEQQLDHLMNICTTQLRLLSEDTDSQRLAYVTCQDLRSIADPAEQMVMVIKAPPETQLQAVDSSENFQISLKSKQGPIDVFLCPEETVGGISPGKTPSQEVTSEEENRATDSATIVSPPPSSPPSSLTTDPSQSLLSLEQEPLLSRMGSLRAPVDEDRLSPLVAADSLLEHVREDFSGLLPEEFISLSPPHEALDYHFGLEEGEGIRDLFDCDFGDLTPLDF
Aryl hydrocarbon receptor (Homo sapiens), sequence (P35869 whole entry, looked up): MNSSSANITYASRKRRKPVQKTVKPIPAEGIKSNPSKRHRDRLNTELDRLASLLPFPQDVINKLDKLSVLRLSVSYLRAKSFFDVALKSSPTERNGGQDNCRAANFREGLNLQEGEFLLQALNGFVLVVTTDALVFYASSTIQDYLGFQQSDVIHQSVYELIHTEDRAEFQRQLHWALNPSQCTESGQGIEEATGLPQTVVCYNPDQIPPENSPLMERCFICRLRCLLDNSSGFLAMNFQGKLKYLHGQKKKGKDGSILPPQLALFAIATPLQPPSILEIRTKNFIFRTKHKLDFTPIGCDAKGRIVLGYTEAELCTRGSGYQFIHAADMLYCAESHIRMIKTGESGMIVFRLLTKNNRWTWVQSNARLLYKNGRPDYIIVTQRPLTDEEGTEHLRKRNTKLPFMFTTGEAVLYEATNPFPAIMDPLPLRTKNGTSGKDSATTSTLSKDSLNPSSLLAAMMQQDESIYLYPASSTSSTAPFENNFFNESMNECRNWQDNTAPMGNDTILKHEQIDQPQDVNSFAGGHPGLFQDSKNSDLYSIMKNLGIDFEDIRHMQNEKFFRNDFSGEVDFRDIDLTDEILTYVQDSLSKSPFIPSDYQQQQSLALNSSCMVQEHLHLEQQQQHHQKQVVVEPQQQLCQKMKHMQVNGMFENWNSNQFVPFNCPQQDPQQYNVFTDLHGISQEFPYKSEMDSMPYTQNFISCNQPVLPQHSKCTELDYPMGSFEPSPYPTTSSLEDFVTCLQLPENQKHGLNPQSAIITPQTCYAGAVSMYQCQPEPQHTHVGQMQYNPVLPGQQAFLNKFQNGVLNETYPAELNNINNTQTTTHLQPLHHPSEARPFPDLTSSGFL
Hepatocyte nuclear factor 3-beta (Homo sapiens), sequence (Q9Y261 whole entry, looked up): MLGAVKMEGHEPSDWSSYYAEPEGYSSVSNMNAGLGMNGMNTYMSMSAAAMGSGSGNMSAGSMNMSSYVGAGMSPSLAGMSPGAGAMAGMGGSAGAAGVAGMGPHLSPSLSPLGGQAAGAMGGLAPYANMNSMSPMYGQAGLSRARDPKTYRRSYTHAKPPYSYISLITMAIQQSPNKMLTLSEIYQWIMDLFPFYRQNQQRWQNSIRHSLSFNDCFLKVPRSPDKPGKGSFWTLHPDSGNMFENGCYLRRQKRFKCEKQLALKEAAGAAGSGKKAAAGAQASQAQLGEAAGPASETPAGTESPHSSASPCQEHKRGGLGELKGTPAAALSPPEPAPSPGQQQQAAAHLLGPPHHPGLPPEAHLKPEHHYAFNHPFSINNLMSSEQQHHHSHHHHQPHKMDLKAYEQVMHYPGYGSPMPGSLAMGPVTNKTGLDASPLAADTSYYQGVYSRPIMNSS

Structure (SMILES)	outcome [1]	outcome [2]	outcome [3]	outcome [4]	outcome [5]	outcome [6]	outcome [7]	outcome [8]	outcome [9]	outcome [10]	outcome [11]	outcome [12]	outcome [13]	outcome [14]	outcome [15]	outcome [16]	outcome [17]	outcome [18]	AC50 [4]	AC50 [14]
CCC(CC)CO	inactive	inactive	inactive	inactive	inactive	inactive	inactive	inactive	inactive	inactive	inactive	inactive	inactive	inactive	inactive	inactive	inactive	inactive		
CC(=O)OC(C)(C)C	inactive	inactive	inactive	inactive	inactive	inactive	inactive	inactive	inactive	inactive	inactive	inactive	inactive	inactive	inactive	inactive	inactive	inactive		
CC(C)(C)c1cc(CCC(=O)OCCSCCOC(=O)CCc2cc(C(C)(C)C)c(O)c(C(C)(C)C)c2)cc(C(C)(C)C)c1O	inactive	inactive	inactive	inactive	inactive	inactive	inactive	inactive	inactive	inactive	inactive	inactive	inactive	inactive	inactive	inactive	inactive	inactive		
N=C1N=C(N)c2ccccc21	inactive	inactive	inactive		inactive	inactive	inactive	inactive	inactive	inactive	inactive	inactive	inactive			inactive	inactive	inactive	100 µM (active)	18.1 µM (active)
CCCCCC#CC(=O)OC	inactive	inactive	inactive	inactive	inactive	inactive	inactive	inactive	inactive	inactive	inactive	inactive	inactive	inactive	inactive	inactive	inactive	inactive		
CCCCCCCCCCCCOCCOS(=O)(=O)O	inactive	inactive	inactive	inactive	inactive	inactive	inactive	inactive	inactive	inactive	inactive	inactive	inactive	inactive	inactive	inactive	inactive	inactive		
CC1=CCC(C(C)(C)O)CC1 (stereo unspecified)	inactive	inactive	inactive	inactive	inactive	inactive	inactive	inactive	inactive	inactive	inactive	inactive	inactive	inactive		inactive	inactive	inactive		
COc1ccc2[nH]cc(CCNC(C)=O)c2c1	inactive	inactive	inactive	inactive	inactive	inactive	inactive	inactive	inactive	inactive	inactive	inactive	inactive	inactive		inactive	inactive	inactive		
